Structures are written as SMILES.

A short description of the assay: compound effects on hepatocellular carcinoma cell viability – HepG2, calcein-AM fluorescence, 48 h, basal, profiling panel (AID 1164). Note: test concentration not given here. Conditions: higher = more signal.
Turning to `O=C(CS)NCCCCCNC(=O)[C@@H]1C[C@@H]2C(=O)NCC(=O)N2[C@@H]1c1cccc(OCCO)c1`, the z-score is 0.938.

On to `O=C(CS)NCCCCCNC(=O)[C@H]1C[C@H]2C(=O)NCC(=O)N2[C@H]1c1cccc(OCCO)c1`, for which the z-score is -0.203.

With `CN(C)CCCCNC(=O)[C@@H]1C[C@@H]2C(=O)N[C@@H](CCCCN)C(=O)N2[C@@H]1c1ccc(O)cc1`, the z-score was 0.377.

Regarding `COc1ccc(CCNC(=O)[C@@]2(C)c3ccccc3C(=O)N(c3ccc(C)cn3)[C@H]2c2ccc(CO)cc2)cc1`, the z-score was -0.352.

Regarding `O=C(NCCN1CCOCC1)[C@@H]1c2ccccc2C(=O)N(Cc2cc(C(F)(F)F)cc(C(F)(F)F)c2)[C@H]1c1ccc(CO)cc1`, the z-score was 1.82.

Consider `O=C(NCc1ccccc1)[C@@H]1c2ccccc2C(=O)N(C2Cc3ccccc3C2)[C@H]1c1ccc(CO)cc1`, for which the z-score was 0.291.

For the compound `COCCOC(=O)N1C(=O)[C@@]2(c3cc(C#CC4(O)CCCCCC4)ccc31)[C@H](C(=O)Nc1nc3ccccc3s1)[C@H]1C(=O)O[C@H](c3ccccc3)[C@H](c3ccccc3)N1[C@@H]2c1ccccc1OCCO`, the z-score is -0.333.

Turning to `CC1CC/C=C\[C@H]2OC34C=CCN(c5ccc6ccccc6c5)C(=O)[C@H]3N(CCO)C(=O)[C@@H]4C2C(=O)O1` (stereo not given in full), the z-score was -0.303.

Regarding `O=C1O[C@@H](c2ccccc2)[C@@H](c2ccccc2)N2[C@@H](c3ccc(OCCO)cc3)[C@]3(C(=O)Nc4ccc(C#CCCO)cc43)[C@@H](C(=O)NC[C@H](O)c3ccccc3)[C@H]12`, the z-score is 0.808.

As to `O=C1OCCC/C=C\[C@H]2OC34C=CCN(c5ccc6ccccc6c5)C(=O)[C@H]3N(CCCCCO)C(=O)[C@@H]4C12` (stereo not given in full), the z-score is 0.513.

Turning to `CC(C)CNC(=O)[C@@]1(Cc2ccccc2I)c2ccccc2C(=O)N(Cc2ccccc2C(F)(F)F)[C@H]1c1ccc(CO)cc1`, the z-score is -0.0693.

`C#CCOc1ccc(C[C@@H](C(=O)OC)N(CC#C)[C@@H](/C=C/C2CC2)[C@H](O)Cc2ccccc2)cc1`: the z-score is -2.42.

With `CCOC(=O)[C@H]1C/C=C/C[C@H](C(=O)OCC)C(=O)O[C@H]2[C@@H](OC)O[C@H](CO)[C@@H](OC(=O)c3ccc(Br)cc3)[C@@H]2OC1=O`, the z-score is 0.404.

Regarding `O=C1[C@@]23C=C(Br)[C@H](C[C@@H]2COC3)[C@]12CO2`, the z-score is -1.1.

For `O=C1NC(=O)C2C1C=CC(C(O)c1ccc(-c3ccccc3)s1)N2Nc1ccc(Cl)cc1Cl` (stereo not given), the z-score is -2.13.

For the compound `C=C(C(=O)CC[C@H](OC(C)=O)c1ccccc1OCCO)C(C)C`, the z-score is -3.04.

`O=C1C2C=CC(C(O)COCc3ccccc3)N(Nc3ccc([N+](=O)[O-])cc3)C2C(=O)N1c1ccccc1` (stereo not given): the z-score was -0.617.

`COCC(=C=CC[C@H](O)c1cccc(OCCO)c1)CCO`: the z-score is -0.909.

Consider `NCCCCCCNC(=O)[C@H]1C[C@H]2C(=O)N[C@@H](Cc3ccccc3)C(=O)N2[C@H]1c1cccc(OCCO)c1`, for which the z-score is -0.378.

On to `CCCCCN1CC=CC23O[C@@H]4C=CCOC(=O)[C@@H]4[C@H]2C(=O)N(C(C)CO)[C@@H]3C1=O` (stereo not given in full), for which the z-score is -0.177.

As to `CC(c1ccccc1)C(O)C1C=CC2C(=O)N(C)C(=O)C2N1NC(=O)OC(C)(C)C` (stereo not given), the z-score was -0.527.

With `COCCCNC(=O)[C@@H]1c2ccccc2C(=O)N(Cc2ccccc2)[C@H]1c1ccc(CO)cc1`, the z-score was 0.601.

On to `COCCOC(=O)N1C(=O)[C@@]2(c3cc(C#CCCO)ccc31)[C@H](c1ccc(OCCO)cc1)N1[C@H](c3ccccc3)[C@H](c3ccccc3)OC(=O)[C@H]1[C@@H]2C(N)=O`, for which the z-score is 1.35.

Regarding `COc1ccc(C(=O)Nc2ccc(CN3C(=O)[C@]4(O[C@H](CC(=O)N5CCC[C@H]5CO)[C@@H]([Si](C)(C)c5ccc(OC)cc5)[C@@H]4C)c4ccccc43)cc2)cc1`, the z-score is -4.53.

`C=CC[C@]1(C(N)=O)COC(c2ccc(OCCCO)cc2)=N1`: the z-score was 0.0717.

Take `COC(=O)[C@@]1(Cc2ccccc2)[C@H]2c3cc(C(=O)N(C)C)n(CCc4c[nH]c5ccc(O)cc45)c3C[C@H]2CN1C(=O)c1ccccc1`: the z-score was 1.22.

For the compound `COc1ccc(C#Cc2ccc3c(c2)[C@]2(C(=O)N3)[C@H](c3ccc(O)cc3)N3[C@H](c4ccccc4)[C@H](c4ccccc4)OC(=O)[C@H]3[C@@H]2C(=O)N2CCc3cc(OC)c(OC)cc3C2)cc1`, the z-score is -0.0752.

Consider `O=C1OCCC=C[C@H]2OC34C=CCN(Cn5nnc6ccccc65)C(=O)[C@H]3N(CCO)C(=O)[C@@H]4C12` (stereo not given in full), for which the z-score was -0.556.

Consider `CC(C)Cc1ccc(CN2CC[C@@H](N)C2)cc1`, for which the z-score was -0.375.

For `C[N+](C)(C)CCCCCCNC(=O)[C@H]1C[C@H]2C(=O)N[C@@H](Cc3ccccc3)C(=O)N2[C@H]1c1cccc(OCCO)c1`, the z-score was -0.695.

The record behind these values is PubChem BioAssay.
